Hit rate of the full screen: of about 330,000 compounds, about 2,600 (0.79%) were called active. The entries come from a sample that favours actives as a whole. A number with no mark means an inactive call.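 Rule for the calls: active = mean ATP rescue above about 67%, or every replicate alone reaching that limit (limit read from the data, passing the limit was not always enough); inconclusive = no clear call, values can overlap the other calls; inactive = mean under the limit and some replicate under it.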

The nature of this assay: suppressors of statin myotoxicity in C2C12 myotubes, primary screen, cell-based, single point, plate reader (AID 602340).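 Note: myotubes were challenged with 10 µM simvastatin during compound exposure.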 To be noted: C2C12 myotubes + simvastatin, ATP luminescence, 48 h; at 7.49 µM; active compounds read high; scaled: DMSO 0, geranylgeraniol control 100.
Turning to `CCNC(=O)C[C@@H]1C=C[C@@H](NC(=O)C2CCOCC2)[C@@H](CO)O1`, the rescue of ATP level was -1.82%. Next, `COCC(=O)Nc1ccc2c(c1)OC[C@@H](C)N(C(=O)CC1CC1)C[C@@H](C)[C@@H](OC)CN(C)C2=O`: 15.1%; `COC(=O)Nc1sc2nc(C)cc(C)c2c1-n1cccc1`: -7.59%; `CCOCCn1c(C(C)C)nc2ccccc21`: -2.16%. Turning to `CCOC(=O)c1cc2ccccc2n1CC(=O)c1ccccc1`, the rescue of ATP level is 14.7%. Next, `Cc1cc(C)cc(NS(=O)(=O)Cc2ccccc2)c1`: 1.96%; `Cc1ccc(S(=O)(=O)Nc2ccc3c(c2)CC(=O)N([C@@H](C)CO)C[C@H](C)[C@H](CN(C)Cc2ccccc2)O3)cc1`: 21.7%. In the case of `CO[C@H]1CN(C)C(=O)c2ccc(NC(C)=O)cc2OC[C@H](C)N(C(=O)c2ccccc2)C[C@H]1C`, the rescue of ATP level was 3.84%. To `Cc1ccc(S(=O)(=O)N(C)CC(=O)NC2CCCC2)cc1` belongs 96.1% (active); to `CCCNC(=O)N(C)C[C@H]1Oc2cc(C#CC(C)(C)O)ccc2S(=O)(=O)N([C@H](C)CO)C[C@@H]1C`, 1.69%. Next, `CO[C@@H]1CN(C)C(=O)c2ccc(NC(=O)C3CC3)cc2OC[C@@H](C)N(Cc2ccncc2)C[C@@H]1C`: 6.35%. Next, `COc1ccc(C(=O)NC(=S)Nc2ccccc2N2CCN(S(C)(=O)=O)CC2)cc1OC`: 103% (active).

As to `Cc1c(Br)cc(C(=O)N2CCCCCC2)c(C)c1C`, the rescue of ATP level was 115% (active).

For `C[C@@H]1CN([C@H](C)CO)C(=O)c2ccccc2-c2ccccc2CO[C@@H]1CN(C)S(=O)(=O)CC(F)(F)F`, the rescue of ATP level was -2.03%. Turning to `Cc1cc2nc(C)n(CCCNC(=O)Nc3ccccc3)c2cc1C`, the rescue of ATP level is 93.8% (active). With `CC=Cc1ccc2n(c1=O)C[C@H]1[C@H](CO)[C@@H](C(=O)NC3CCCC3)N(Cc3cccnc3)[C@@H]21` (mixture of isomers), the rescue of ATP level was -41.8%. Next, `O=c1c2c(nc3n1CCCCC3)sc1c(O)cccc12`: 6.49%; `CNC(=S)N/N=C/c1ccc(OCc2ccccc2)c(Br)c1`: 10.8%; `CC(C)(C)OC(=O)Nc1ccc([C@@H](NC(=O)OC(C)(C)C)C(=O)OC(C)(C)C)cc1`: 83.1% (active). Turning to `COCCN1C(=O)N[C@@H](c2ccccc2)C(C(=O)OC)=C1C`, the rescue of ATP level was -10.8%.

Turning to `CO[C@@H]1CN(C)C(=O)c2ccc(NC(=O)NC(C)C)cc2OC[C@H](C)N(Cc2ccc(-c3ccccn3)cc2)C[C@H]1C`, the rescue of ATP level was 16.4%. Next, `NC(N)=Nc1nc(-c2ccccc2)c2cc(Cl)ccc2n1`: -791%; `Cc1noc(C)c1S(=O)(=O)N(C)C[C@@H]1Oc2c(NS(=O)(=O)c3cn(C)cn3)cccc2C(=O)N([C@@H](C)CO)C[C@H]1C`: 5.29%. `Cc1[nH]c2ccc(S(N)(=O)=O)cc2c1C`: the rescue of ATP level is 6.68%. Consider `CN(C)c1ccc(/C=N/NC(=O)c2ccc(Cn3cc(Br)cn3)o2)cc1`, for which the rescue of ATP level is -6.78%. To `CN1C(=O)c2cc(NC(=O)c3ccc(Cl)cc3)ccc2OC[C@H]2O[C@H](CC(=O)O)CC[C@H]21` belongs -6.44%. As to `O=C(Nc1ccccc1F)N1C[C@H]2[C@@H](c3ccccc31)[C@H](CO)N2C(=O)c1ccccn1`, the rescue of ATP level is 45.1%. `CC1(C(=O)NCc2ccc3c(c2)OCO3)CCN1CCc1ccccc1` (centres undefined): the rescue of ATP level was 34.5%. Next, `O=C(C[C@@H]1C[C@H]2c3cc(NC(=O)Nc4ccccc4)ccc3O[C@H]2[C@@H](CO)O1)NC1CCCCC1`: 4.79%; `CCCN1[C@@H]2c3ccc(-c4ccccc4OC)c(=O)n3C[C@H]1[C@H](CO)[C@H]2C(=O)NCc1ccccn1`: -9.62%.

On to `CCC1(CC)NC(=O)N(CC(=O)OCC(=O)NC(=O)c2ccccc2)C1=O`, for which the rescue of ATP level was -1.1%. Next, `C[C@@H]1CN([C@@H](C)CO)C(=O)c2cc(C#CC(C)(C)O)cnc2O[C@@H]1CN(C)C(=O)C1CCOCC1`: 16.9%. To `CO[C@H]1CN(C)C(=O)c2cc(NC(=O)C3CC3)ccc2OC[C@H](C)N(Cc2ccccc2)C[C@H]1C` belongs 14.1%. Next, `O=C(NCC[C@H]1CC[C@@H](NC(=O)C2CCCCC2)[C@@H](CO)O1)c1ccc(F)cc1`: 10.2%; `COc1ccc2cc(C(=O)O)n(CC(=O)c3ccccc3)c2c1`: 107% (active); `COc1cc(OC)c(C(=O)N2CCCC2)cc1OC`: -3.44%.

For `CO[C@@H]1CN(C)C(=O)c2cc(NC(=O)NC(C)C)ccc2OC[C@@H](C)N(CC2CC2)C[C@@H]1C`, the rescue of ATP level is 3.47%. To `C[C@H]1CCCCO[C@@H](CN(C)C(=O)Nc2cccc3ccccc23)[C@@H](C)CN([C@@H](C)CO)C(=O)c2cc(NS(=O)(=O)c3ccc(Cl)cc3)ccc2O1` belongs 125% (active). Next, `O=c1c2ccccc2ncn1CCCCOc1ccccc1F`: -4.17%; `COc1ccc(NS(=O)(=O)c2ccc(NC(=O)C(C)(C(F)(F)F)C(F)(F)F)cc2)nn1`: 113% (active); `CN1C(=O)c2cc(NS(C)(=O)=O)ccc2OC[C@H]2O[C@H](CC(=O)NCc3ccccc3)CC[C@H]21`: -11.2%. Consider `Cc1cccc2c(=O)n3c(nc12)CCCCC3`, for which the rescue of ATP level was 66.7% (active). As to `O=C(c1ccco1)N(Cc1nc2ccccc2c(=O)[nH]1)C1CCCC1`, the rescue of ATP level was 69.1% (active). Next, `O=C(C[C@H]1CC[C@@H](NC(=O)Nc2cc(F)ccc2F)[C@@H](CO)O1)NCc1ccncn1`: -2.36%.

On to `CC(C)NC(=O)Nc1ccc2c(c1)CC(=O)N([C@H](C)CO)C[C@H](C)[C@@H](CN(C)C(=O)Nc1ccc(F)cc1)O2`, for which the rescue of ATP level was -12.6%. To `CCC(=O)N[C@H]1CC[C@H](CCn2cc(-c3cccc(OC)c3)nn2)O[C@H]1CO` belongs -2.48%; to `CCCC#Cc1cnc2c(c1)C(=O)N([C@H](C)CO)C[C@@H](C)[C@@H](CN(C)C(=O)Nc1ccccc1OC)O2`, 11.6%. To `COc1ccc(C2=NN(C(=O)CSc3nc(=O)n4ccc(C)cc4n3)C(c3ccc(C)cc3)C2)cc1` (centres undefined) belongs 34.4%; to `O=C(Nc1ccccc1F)N[C@@H]1CC[C@H](CCNC(=O)C2CC2)O[C@@H]1CO`, 3.31%; to `Fc1ccccc1OCCCCn1cncn1`, 109% (active). To `O=S(=O)(Cc1ccccc1)NCC[C@@H]1CC[C@@H](NS(=O)(=O)c2ccccc2)[C@@H](CO)O1` belongs 1.31%; to `Cc1ccc(-n2nc3ccc(NC(=O)/C=C/c4ccco4)cc3n2)cc1C`, 97.3% (active). With `Cc1noc(C)c1NC(=O)Nc1ccc2c(c1)CC(=O)N([C@@H](C)CO)C[C@H](C)[C@H](CN(C)S(=O)(=O)c1c(C)noc1C)O2`, the rescue of ATP level is -4.37%.

As to `O=C(O)c1ccccc1NC(=S)NC(NC(=O)c1ccccc1[N+](=O)[O-])C(Cl)(Cl)Cl` (centres undefined), the rescue of ATP level is 108% (active).

On to `C[C@H](CO)N1C[C@H](C)[C@H](CN(C)C(=O)Nc2cccc3ccccc23)OCCCC[C@H](C)Oc2ccc(NC(=O)Nc3ccc4c(c3)OCO4)cc2C1=O`, for which the rescue of ATP level was 90.3% (active). Next, `CCCNC(=O)N1C[C@H]2[C@@H](c3ccccc31)[C@H](CO)N2C(=O)NC(C)C`: -5.25%. Take `Cc1ccc(SCC(=O)NNC(=O)c2ccc(S(C)(=O)=O)cc2)cc1`: the rescue of ATP level was 90% (active). To `OCc1ccc(OCCCOc2cccc3cccnc23)cc1` belongs 7.29%; to `O=C(CSc1ncn[nH]1)N/N=C/c1ccc(F)cc1`, 2.49%.

Source of the values: PubChem BioAssay AID602340 (Broad Institute, 2012).
